In PubChem BioAssay (NCI):
About 83,000 compounds went through this panel and 20% of them were active in at least one assay; those are over-represented in the sample as a whole.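 In brief: 96-well plates, 48 h treatment, single concentration, percent growth endpoint.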 A number with no mark means an inactive call. Calls of active or inactive are those of the source. How the source made its calls: active means growth percent below 10; inactive means the rest.

Tests used:
Assay in all cases: NCI-60 one-dose screen, 48 h (100 = growth as untreated, 0 = no growth, -100 = all killed)
Conditions in all cases: 10 µM unless noted
T-47D breast = system: T-47D breast
BT-549 breast = system: BT-549 breast
MDA-MB-435 melanoma = system: MDA-MB-435 melanoma
SW-620 colon = system: SW-620 colon
MCF7 breast = system: MCF7 breast
HCT-116 colon = system: HCT-116 colon
HCC-2998 colon = system: HCC-2998 colon
KM12 colon = system: KM12 colon

Row | SMILES | growth (T-47D breast) | growth (BT-549 breast) | growth (MDA-MB-435 melanoma) | growth (SW-620 colon) | growth (MCF7 breast) | growth (HCT-116 colon) | growth (HCC-2998 colon) | growth (KM12 colon)
1 | O=C(N=Nc1c(O)[nH]c2ccccc12)Nc1ccc(Cl)cc1 | 87.2% | 103% | 95.5% | 90.3% | 76.3% | 94.4% | 99% | 81.1%
2 | N#C/C(=C\c1ccc(-c2ccc(Cl)cc2)o1)c1ccc(Cl)cc1 | 51.2% | 79.5% | 85.1% | 66.2% | 62.1% | 12.7% | 96.4% | 88.9%
3 | Cc1ccc(S(=O)(=O)n2cc(C3C(Cl)C(=O)N3c3ccc(N4CCOCC4=O)cc3)c3ccccc32)cc1 (stereo not drawn) | 51% | 48.3% | -21.2% (active) | 26.1% | 20.8% | 16.5% | 86.6% | 85.6%
4 | Cc1ccc(C)c2c1C(O)(C#Cc1ccccc1)c1ccccc1C2(O)C#Cc1ccccc1 (stereo not drawn) | 38.5% | 68% | 47.9% | 53.5% | 28.9% | 43.3% | 87.4% | 50.1%
5 | COc1ccc(Cl)cc1Nc1nc(C(F)(F)F)ccc1C(=O)N/N=C/c1ccccc1Cl | -22.5% (active) | 13.3% | 26.9% | 7.18% (active) | -8.68% (active) | 14.2% | -11.2% (active) | 7.71% (active)
6 | Cc1ccc2[nH]c(=O)c3c(c2c1)OC(N)=C(C#N)C31C(=O)c2cccc3cccc1c23 (stereo not drawn) | 85.8% | 102% | 97.6% | 101% | 88.2% | 101% | 106% | 94.4%
7 | CCCCSCC(=O)c1ccccc1 | 95.4% | 99.9% | 106% | 105% | 98.2% | 95.2% | 100% | 98.5%
8 | N=C(N)SCc1cccc2c(CSC(=N)N)cccc12 | 96.2% | 107% | 107% | 103% | 98.2% | 101% | 104% | 94.5%
9 | O=C1Nc2ccc(F)cc2/C1=C\c1nc(-c2ccccc2F)n2ccccc12 | 88% | 102% | 101% | 44.9% | 47.9% | 44.2% | 100% | 97.2%
10 | COc1ccc(-c2ccc(=O)oc2C#Cc2cc(OC)c(OC)c(OC)c2)cc1O | 38.8% | -16.9% (active) | -78% (active) | -30.3% (active) | 3.79% (active) | -30.4% (active) | 221% | 3.09% (active)
11 | CCOC(=O)c1cn2ncnc(Oc3ccc(NC(=O)NC4CC4)c(F)c3)c2c1C | 93.8% | 103% | 95.9% | 96.2% | 92.6% | 76.9% | 110% | 101%
12 | C/C(=C(\c1ccc(OCCN2CCCCCC2)cc1)c1ccc(OC(=O)Cc2ccccc2)cc1)c1ccc(Cl)cc1 | 10% | 67.5% | 41.6% | -34.7% (active) | 3.78% (active) | 4.58% (active) | 13.6% | 22.1%
13 | COc1cc2ncnc(Nc3ccc(F)c(Cl)c3)c2cc1OCC(=O)N1CCN(c2ccc(F)cc2)CC1 | 75.2% | 101% | 96.5% | 101% | 83.8% | 88.7% | 98.1% | 100%
14 | O=c1[nH]c(-c2ccc(Cl)cc2)cn1-c1ccc(-n2cc(-c3ccc(Cl)cc3)[nH]c2=O)cc1 | 89.1% | 110% | 98.8% | 102% | 99.8% | 101% | 106% | 106%
15 | C[Se]C(=O)CC1=C2C=C(F)C=CC2/C(=C\c2ccc(S(C)=O)cc2)C1C (stereo not drawn) | 48.7% | -89.8% (active) | -25.9% (active) | 4.55% (active) | 15.5% | 7.49% (active) | 68.9% | 50.1%
16 | COC1=CC(c2ccc[nH]2)=N/C1=C\c1[nH]c(C)c(CC(=O)OCc2ccccc2)c1C | -28.6% (active) | -1.22% (active) | -21.3% (active) | -6.46% (active) | 4.14% (active) | -35% (active) | 13.4% | -9.28% (active)
